Compound activity: PubChem, National Center for Advancing Translational Sciences (NCATS)
Most compounds without a hit are left out; they make up all but 8.1% or so of the library.
KB-3-1 tox – KB-3-1 parental cell cytotoxicity; KB-3-1 viability, CellTiter-Glo ATP luminescence, 72 h; Potency, µM (doses to about 46.1 µM), actives largely listed as cytotoxic; 1.4% of 400,000 active; also: % is scaled to controls: 0 for no effect and ±100 for the full control effect; nearly all actives have a fitted effect of over 60% in size
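KB-3-1 cells, DMEM (no phenol red) + 10% FBS; compound by pin transfer, 72 h, 37 °C. Readout: CellTiter-Glo luminescence after 10 min. Data normalized, curve-fitted.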
ELG1 repair inh – ELG1-dependent DNA repair inhibition; Potency, µM (doses to about 46.1 µM), for the others: at the highest dose activity change, negative = inhibition, usual class: inhibitors; AID 504467; HEK293T ELG1-luciferase reporter, luminescence, 16 h; DNA damage induced by 5-fluorouridine; 2.3% of 330,000 active; also: % is scaled to controls: 0 for no effect and ±100 for the full control effect; nearly all actives have a fitted effect of over 55% in size
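Step one: seed 2,000 cells per well. Step two: pin-transfer compound or DMSO alongside 5-fluorouridine. Step three: incubate 16 hr, 37 °C, 5% CO2. Step four: add ONE-Glo, wait 30 min, read luminescence.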
KB-V1 cytotox – kills drug-selected multidrug resistant KB-V1 cells; KB-V1 MDR cells viability, CellTiter-Glo, 72 h; Potency, µM (top dose mostly 46.1 µM), usual class: cytotoxic; 3.4% of 400,000 active; AID 1347076; also: % is scaled to controls: 0 for no effect and ±100 for the full control effect; nearly all actives have a fitted effect of over 60% in size
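qHTS viability screen in drug-selected KB-V1 MDR cells: 72 h compound treatment at 37 degrees C, ATP luminescence end point.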
SW480 rerep – inducers of DNA re-replication in SW480 colon cancer cells. SW480 DNA re-replication, Hoechst DNA content imaging, 48 h. Potency, µM (titrated, usually from 46.1 µM), for inactives: at the top dose re-replication activation, actives largely listed as activators. 1.8% of 340,000 active; also: % of control where 0% means no effect; nearly all actives have a fitted effect of over 55% in size
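Cells (250 per well) received 23 nL compound or DMSO by pin tool and were kept 48 hr at 37 C, 5% CO2. Nuclei were then stained with Hoechst for 40 min and scanned for DNA content.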
MCF10A rerep – induces DNA re-replication in MCF 10a normal breast cells; Potency, µM (doses to about 46.1 µM), for the others: at the highest dose activity, positive = re-replication, usual class: activators; 2.9% of 350,000 active; MCF 10A DNA re-replication, Hoechst nuclear intensity, 48 h; also: % of control where 0% means no effect; nearly all actives have a fitted effect of over 50% in size
An asterisk follows results filed as active; i = inactive; ? = inconclusive; . = no result shown; [ ] = remark or other dose. Calls follow the shape of the dose curve; as a rule, active = well fitted curve in the direction sought with a large enough effect; inconclusive = small, poorly fitted or top-dose-only effect, or another doubt; inactive = no such curve, though single readings can be large; an effect the other way counts as inactive or inconclusive. Potency is read from the fitted curve at half-maximal effect.

SMILES	KB-3-1 tox	ELG1 repair inh	KB-V1 cytotox	SW480 rerep	MCF10A rerep
Cc1cccc(C2NC(=O)c3c(sc(C)c3C)N2)c1O (stereo unspecified)	i	8%	i	2%	5%
COc1ccccc1NCC(=O)c1ccc(C)c(C)c1	i	?	i	3%	-15%
COCCn1c(N)c(C(=O)NCC2CCCO2)c2nc3ccccc3nc21 (stereo unspecified)	i	?	?	10µM*	?
CC(=O)Nc1ccc(NC(=O)CN(C)S(=O)(=O)c2ccc3nc(C)sc3c2)cc1	i	-6%	?	18%	-8%
CSc1ccccc1-c1nnc(-c2ccccc2)o1	i	?	i	2%	-23%
COc1cc(/C(C)=N/N2CCN(c3ccccc3OC)CC2)ccc1O	i	0%	i	-33%	3.7µM*
O=C(NCCN1CCN(c2ccccc2)CC1)c1ccccc1F	i	6%	i	2%	15%
O=C(Nc1n[nH]c(=S)s1)c1ccco1	i	12%	i	-9%	-2%
Cn1c(SCc2ccc(C(C)(C)C)cc2)nnc1C1COc2ccccc2O1 (stereo unspecified)	?	-1%	i	?	21µM*
CN(C)CCNc1nc2sc3c(c2c(=O)n1-c1ccccc1)CCCCC3	i	13%	i	-1%	?
c1ccc2c(c1)OCCOCCOCCOCCOc1ccccc1OCCOCCOCCO2	26µM*	-27%	3.7µM*	?	3%
COc1ccc(C)cc1NC(=O)C1CCCCN1S(=O)(=O)c1ccccc1 (stereo unspecified)	?	?	i	-7%	0%
Cc1ccccc1S(=O)(=O)Cc1ccc(C(=O)N2CC(C)CC(C)C2)o1 (stereo unspecified)	i	?	i	-4%	28%
CCN(CC)S(=O)(=O)c1ccc(Cl)c(NC(=O)CSc2nnc(-c3cccs3)o2)c1	i	1%	i	-1%	1%
COc1ccccc1C(=O)N1c2ccccc2Sc2ccccc21	21µM*	11%	?	?	23µM*
COc1ccccc1N(CC(=O)Nc1ccccc1F)S(C)(=O)=O	i	.	i	.	.
COc1ccc(C2(CN(C(C)=O)C(C)=O)CCCC2)cc1OC	i	-6%	i	-1%[9.22 µM]	-2%
COc1cc(OC)c(/C=C/c2ccc3ccccc3[n+]2C)c(OC)c1	0.73µM*	.	i	.	.
CCC[n+]1c(/C=C/c2c(OC)cc(OC)cc2OC)ccc2ccccc21	1.3µM*	.	i	.	.
COc1ccc(CNC(=O)C2CC(c3ccc(OC)cc3)=NO2)cc1 (stereo unspecified)	i	1%	i	4%	6.5µM*
CCOC(=O)CCn1cc(F)c(=O)[nH]c1=O	i	4%	i	12%	4%
CCOc1cc(NC(=S)NCC2CCCO2)c(OCC)cc1NC(=O)c1ccc(OC)cc1 (stereo unspecified)	i	13µM*	i	-7%	-3%
CCSC1=C(C#N)C(c2cccs2)C(C(=O)OC)=C(C)N1 (stereo unspecified)	i	-16%	21µM*	11%	12%
Cc1nnc(Sc2cc(C(=O)NCCCN(C)Cc3ccccc3)c3ccccc3n2)s1	?	7%	?	-6%	9%
CC(=O)N/N=C(\C)c1ccc2c(c1)OCCO2	?	?	23µM*	-7%	-4%
SMILES	KB-3-1 tox	ELG1 repair inh	KB-V1 cytotox	SW480 rerep	MCF10A rerep
O=C(N/N=C/C1CC=CCC1)c1cc(-c2cccnc2)nc2ccccc12 (stereo unspecified)	i	17%	i	2%	-2%
Cc1c(C(=O)Nc2cc(S(=O)(=O)N3CCOCC3)ccc2N2CCN(C)CC2)oc2ccccc12	i	16µM*	?	0%	16%
COc1cc2c(cc1OC)C(C)N(C(=O)c1cc(Cl)nc(Cl)c1)CC2 (stereo unspecified)	?	?	i	8.2µM*	9.2µM*
Cc1ccc(C)c(S(=O)(=O)/N=C2\C=C(NS(=O)(=O)c3ccccc3)C(=O)c3ccccc32)c1	?	23µM*	i	?	?
Cc1cc(C(=O)CSc2nnc(-c3ccccc3F)o2)c(C)n1Cc1cccs1	i	?	?	-4%	?
CC(=O)Nc1nc(C)c(-c2csc(Nc3cccc(C(C)=O)c3)n2)s1	?	5.8µM*	?	4%	-3%
Cc1ccc(C2(C)NC(=O)N(CC(=O)NCCN3C(=O)S/C(=C\c4cccnc4)C3=O)C2=O)cc1 (stereo unspecified)	i	.	i	5.8µM*	40%
CN(C)CCNc1nc2sc3c(c2c(=O)n1Cc1ccccc1)CCCCC3	i	5%	i	16%	18µM*
Cc1ccc(C2NC(=O)c3c(sc(C)c3C)N2)c(O)c1 (stereo unspecified)	i	?	i	21µM*	?
CC1CN(C(=O)c2cc([N+](=O)[O-])cc([N+](=O)[O-])c2)CC(C)O1 (stereo unspecified)	i	?	i	-12%	-4%
CC(C)(C)OC(=O)N1CCN(C(=O)Nc2ccc3c(c2)OCCO3)CC1	i	29%	?	1%	-1%
Cc1ccccc1NC(=O)c1sc2nc3c(c(-c4ccco4)c2c1N)CCC3	i	23µM*	i	9.2µM*	?
Cc1cc(C(=O)NCc2cccnc2)no1	i	-1%	i	-7%	2%
COc1cccc(N2CCN(C(=O)c3cnc4c(-c5ccccc5)c(C)nn4c3C)CC2)c1	i	.	i	.	.
C=CC[C@@H](CC(=O)N[C@@H](CO)Cc1ccccc1)C(=O)N[C@@H](C)COC(=O)[C@@H](CC=C)Cc1ccc(F)cc1	i	-25%	i	0%	-25%
COc1ccc(-c2cc(C(=O)N3CCN(c4ccccc4)CC3)c3ccccc3n2)cc1OC	i	16µM*	?	18%	13µM*
Cc1cc2cc(C(c3nnnn3Cc3ccccc3)N3CCc4ccccc43)c(=O)[nH]c2cc1C (stereo unspecified)	i	?	8.2µM*	?	7%
O=C(O)c1cccc(N/N=C/c2sc(N3CCOCC3)nc2-c2ccccc2)c1	i	?	i	?	?
COc1ccc(NC(=O)CC2C(=O)N(c3ccc(C)cc3)C(=O)N2Cc2ccc3c(c2)OCO3)cc1 (stereo unspecified)	i	.	i	.	.
O=C(CSc1nnnn1-c1ccccc1)Nc1ccccc1	i	3%	i	-8%	-2%
CCn1c(C)nc2cc(-c3nnc(-c4c(-c5ccccc5)noc4C)o3)ccc21	?	21µM*	?	-9%	?
Cc1nn(-c2ccccc2)c2nc(N)c(C#N)c(-c3ccc(F)cc3)c12	i	?	i	14%	16µM*
COc1cc(/C=C2\SC(=Nc3ccccc3)NC2=O)cc(Cl)c1O	i	2%	i	?	21µM*
Cc1ccc(OCCC(=O)Nc2ccccc2C(=O)N2CCCCC2)cc1	i	-1%	i	-545%	18%
